In all, about 1,200 compounds went through this assay and about 50 (4%) showed activity. This excerpt belongs to a sample that is enriched for actives. Unmarked numbers belong to inactive results. No stated cut-off is given here; in the data, all actives reach 1.3 or more but so do some inactives.
Test system: Lgr5 (MarsCy1-Lgr5-EGFP, U2OS)
Test: cell-surface Lgr5 expression (SCi1 fluorescence, background-subtracted) relative to WT DMSO (fold of DMSO control); higher = more Lgr5 at the plasma membrane, active = hit call of the paper
Conditions: U2OS MarsCy1-Lgr5-EGFP stable; treatment time: overnight; 16 µM; library: Johns Hopkins Clinical Compound Library

Structure (SMILES)	cell-surface Lgr5 expression
C=CC[N+]1([C@H]2C[C@H]3[C@@H]4CC[C@H]5C[C@H](O)[C@@H](N6CCOCC6)C[C@]5(C)[C@H]4CC[C@]3(C)[C@H]2OC(C)=O)CCCC1 [Rocuronium bromide (Zemuron)]	1.2
CCCCC(C)(O)C/C=C/[C@H]1[C@H](O)CC(=O)[C@@H]1CCCCCCC(=O)OC (mixture of isomers) [Misoprostol]	1.07
O=C(Cc1cccs1)N[C@@H]1C(=O)N2C(C(=O)O)=C(/C=C/c3ccc([N+](=O)[O-])cc3[N+](=O)[O-])CS[C@H]12 [Nitrocefin]	0.867
CCOC(C)OCC [Acetal]	1.06
C=C1C[C@H]2[C@@H]3C=C(C)C4=CC(=O)CC[C@]4(C)[C@H]3CC[C@]2(C)[C@@]1(OC(C)=O)C(C)=O [Melengestrol acetate]	1.58 (active)
CC(=O)O[C@]1(C(C)=O)CC[C@H]2[C@@H]3C=C(C)C4=CC(=O)CC[C@]4(C)[C@H]3CC[C@@]21C [Megestrol Acetate]	1.29
CC(=O)O[C@]1(C(C)=O)CC[C@H]2[C@@H]3C=C(Cl)C4=CC(=O)CC[C@]4(C)[C@H]3CC[C@@]21C [Chlormadinone acetate]	1.09
CO[C@H]1C=CO[C@@]2(C)Oc3c(C)c(O)c4c(O)c(c(C=O)c(O)c4c3C2=O)NC(=O)C(C)=CC=C[C@H](C)[C@H](O)[C@@H](C)[C@@H](O)[C@@H](C)[C@H](OC(C)=O)[C@@H]1C [3-formyl Rifamycin]	1.12
O=C([O-])[O-].[Ca+2] [Calcium carbonate]	0.936
COC(=O)Nc1nc2cc([S+]([O-])c3ccccc3)ccc2[nH]1 (configuration not stated) [Oxfendazole]	1.18
O=[N+]([O-])c1ccc(O)cc1 [4-Nitrophenol]	1.17
[Na+].[OH-] [Sodium hydroxide]	0.75
COc1ccc2cc([C@H](C)C(=O)O)ccc2c1 [Naproxen (s-6-methoxy methyl 2-naphthalene acetic acid)]	0.783
COc1ccc2cc(CCC(C)=O)ccc2c1 [Nabumetone]	1.32 (active)
COc1ccc(C(=O)c2ccccc2O)c(O)c1 [Dioxybenzone (2,2'-Dihydroxy-4-methoxybenzophenone)]	0.985
COc1ccc2cc([C@H](C)C(=O)O)ccc2c1 [Naproxen sodium]	1.03
O=C([O-])C[NH+](CC(=O)[O-])CC(=O)[O-].O=C([O-])C[NH+](CC(=O)[O-])CC(=O)[O-].O=C([O-])C[NH+](CC(=O)[O-])CC(=O)[O-].[Na+].[Na+].[Na+].[Na+].[Na+].[Na+].[Na+].[O]=[Bi][O]C(=O)C[NH+](CC(=O)[O-])CC(=O)[O-] [Bismuth Sodium Triglycollamate (Nitrilotriacetic acid)]	1.08
